Bioassay records (PubChem BioAssay)
FLuc counter: inhibits or activates purified firefly luciferase, miR-21 counter-screen. P08659. AID 588342. 360,000 tested, 6.9% active. Potency, µM (series often up to 57.5 µM), actives largely listed as inhibitors. purified FLuc, Km substrates, luminescence inhibition; also: nearly all actives have a fitted effect of over 55% in size
Target sequence (P08659 whole entry, looked up): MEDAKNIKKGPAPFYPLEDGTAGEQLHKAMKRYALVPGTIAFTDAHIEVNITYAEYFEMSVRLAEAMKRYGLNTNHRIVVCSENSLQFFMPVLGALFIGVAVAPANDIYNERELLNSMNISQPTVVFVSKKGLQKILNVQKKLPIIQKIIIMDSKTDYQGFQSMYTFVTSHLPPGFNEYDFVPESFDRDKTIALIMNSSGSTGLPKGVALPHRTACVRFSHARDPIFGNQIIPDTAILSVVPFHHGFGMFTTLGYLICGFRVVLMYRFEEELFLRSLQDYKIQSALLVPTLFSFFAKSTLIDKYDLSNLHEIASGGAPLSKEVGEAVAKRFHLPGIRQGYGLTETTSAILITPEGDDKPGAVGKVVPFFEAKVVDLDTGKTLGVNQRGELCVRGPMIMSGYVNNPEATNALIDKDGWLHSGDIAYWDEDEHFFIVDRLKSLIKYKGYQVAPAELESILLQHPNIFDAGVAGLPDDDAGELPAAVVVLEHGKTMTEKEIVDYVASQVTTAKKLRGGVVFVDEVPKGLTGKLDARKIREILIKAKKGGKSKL
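Purified P. pyralis luciferase, 10 nM final, with Km-level 10 uM D-luciferin and 10 uM ATP in 50 mM Tris acetate pH 7.5, 10 mM Mg acetate, 0.01% Tween-20, 0.05% BSA; 6-point qHTS titration about 60 µM downward; luminescence read.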
Rab9 prom act: activators of Rab9 promoter. 320,000 tested, 2.8% active. Potency, µM (top dose mostly 9.22 µM), usual class: activators. Huh7 Rab9 promoter-luciferase reporter, luminescence, 24 h; also: nearly all actives have a fitted effect of over 60% in size
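Stable Rab9-luc Huh7, 1500 cells/well, 2 h settle; cmpd in DMSO, 24 h, 37 °C/5% CO2; luciferase reagent 10 min RT; luminescence.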
NPC1 promoter act: activators of NPC1 promoter | Huh7 NPC1 promoter luciferase reporter, 24 h | Potency, µM (highest dose often 9.22 µM), most hits filed as activators | 320,000 tested, 2.4% active; also: nearly all actives have a fitted effect of over 60% in size
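In 1536-well qHTS, Huh7 cells harboring an NPC1 promoter–luciferase construct received compound for 24 h; activation was quantified by luminescence following luciferase reagent addition.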
SMN2 splice up: increases expression of the SMN2 splice variant | Potency, µM (titrated, usually from 46.1 µM), actives largely listed as activators | 210,000 tested, 2.8% active | HEK293 SMN2-luciferase splicing reporter, luminescence, 30-36 h; also: nearly all actives have a fitted effect of over 55% in size
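qHTS luciferase splicing reporter: luminescence rises when SMN2 exon 7 is included in transfected HEK293 cells. Compound exposure lasted 30-36 h at 37C, with 4.5 mM final sodium butyrate as control, followed by a ONE-Glo read.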
ELG1 genotoxic: inducers of genotoxicity in HEK293T ELG1-luciferase cells. HEK293T ELG1-luciferase reporter, luminescence, 16 h. Potency, µM (highest dose often 46 µM), actives largely listed as activators. 330,000 tested, 1.3% active; also: nearly all actives have a fitted effect of over 60% in size
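HEK293T cells expressing luciferase-tagged ELG1 were treated with compound or DMSO for 16 hr at 37°C. Luciferase activity was then read after 30 min with ONE-Glo at room temperature; rising signal flags genetic stress.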
A number is an active result; . = inactive; ? = inconclusive; / = no result shown; [ ] = remark or other dose. Rows were chosen to be rich in hits. Some 7.5% of all compounds tested hit in one or more screens of this group. Calls follow the shape of the dose curve; as a rule, active = well fitted curve in the direction sought with a large enough effect; inconclusive = small, poorly fitted or top-dose-only effect, or another doubt; inactive = no such curve, though single readings can be large; an effect the other way counts as inactive or inconclusive.

SMILES	FLuc counter	Rab9 prom act	NPC1 promoter act	SMN2 splice up	ELG1 genotoxic
Cc1cccc(Nc2nnc(SC/C(O)=C(\C#N)c3nc4ccccc4[nH]3)s2)c1	17µM	.	.	.	.
CN(C)S(=O)(=O)Oc1cccc(C(=O)Nc2ccccc2Cl)c1	21µM	5.6µM	.	.	?
COc1ccc(CC(=O)N2CCN(c3ccccc3F)CC2)cc1OC	.	.	.	/	.
O=C(C[n+]1ccncc1)c1ccccc1	.	.	.	/	.
CCC(=O)N/C(N)=N/c1nc(C)c2cc(C)c(C)cc2n1	?	.	.	/	.
Cn1c(-c2ccc3c(c2)OCO3)cnc1NCc1ccccc1Cl	12µM	?	.	?	.
O=C(N/N=C/c1ccccc1F)c1ccccc1OCc1ccccc1	17µM	.	.	/	.
Nc1ccc(C(=O)Nc2ccc(OC(F)(F)C(F)F)c(NC(=O)c3ccc(N)cc3)c2)cc1	21µM	.	.	/	.
O=C(CNC(=O)c1ccc2c(c1)OCO2)N/N=C(Br)/C=C/c1ccccc1	.	.	.	.	.
c1ccc(Cn2c(NCc3ccco3)nc3ccccc32)cc1	.	.	.	.	.
CCN(CC)S(=O)(=O)c1cc(-c2ccc(=O)n(C(C)C(=O)Nc3cccc(C#N)c3)n2)ccc1C (configuration not stated)	.	/	/	/	/
N#CC1=C(N)N2C(=C(C#N)C1c1ccccc1)Sc1ccccc12 (configuration not stated)	.	.	.	?	.
Cc1cccc(NC(=O)c2ccc(-c3ccccc3)s2)c1	2.39µM	/	/	?	/
COc1cccc(C(=O)Nc2ccccc2F)c1	?	?	.	11µM	?
O=C(/C=C/c1ccc2ccccc2n1)N1CCN(S(=O)(=O)c2ccccc2F)CC1	.	.	.	/	.
COc1ccc(CNC(=O)C23CC4CC(CC(Br)(C4)C2)C3)cc1	.	.	.	/	.
CCn1c(CC(=O)Nc2ccccc2)nnc1SCC(=O)Nc1nnc(C)s1	.	.	.	/	.
Oc1ccc(N=Nc2n[nH]c(-c3ccc(Cl)cc3)n2)cc1	12µM	.	.	20µM	.
Cc1sccc1/C=N/NC(=O)c1cccc2ccccc12	.	.	.	.	.
N#Cc1c(NC(=O)c2cnccn2)sc2c1CCCC2	6.01µM	?	.	10µM	?
COc1cccc(OC)c1/C=C/C(=O)NC1CCCCC1	?	.	.	/	.
CCCCc1c(C)nn(-c2nnc3c4ccccc4n(C)c3n2)c1C	6.7µM	.	.	.	.
CCCCOc1ccc(C(=O)N=c2sccn2C)cc1OC	12µM	2.82µM	3.55µM	/	?
CC(=O)Oc1cccc(NC(=O)c2ccc3c(c2)C(=O)N(CC(C)C)C3=O)c1	10.7µM	.	.	/	?
CC(=O)NC1Sc2ccccc2N=C1c1ccccc1 (configuration not stated)	12µM	?	?	?	13µM
SMILES	FLuc counter	Rab9 prom act	NPC1 promoter act	SMN2 splice up	ELG1 genotoxic
COc1ccc(NC(=O)CCc2c(C)nn(-c3ccc(N4CCCC4)nn3)c2C)cc1Cl	21µM	/	/	/	/
COc1ccc(-c2nn(-c3ccccc3)cc2/C=C(\CC(=O)O)c2nc3ccccc3s2)cc1OC	9.53µM	.	.	.	.
CCc1ccc(NC(=O)CSc2nc(-c3ccccc3)c(C#N)c(=O)[nH]2)cc1	11µM	/	/	/	/
COc1cccc(OC)c1C(=O)Nc1ccc2c(c1)OCCO2	.	.	.	.	.
CN1C(=O)c2ccc(N3CCCC3)cc2C1=O	?	.	.	.	?
CC1(C)CNC(=O)c2sc(N3CCCCC3)nc2C1	15µM	.	.	.	?
CC(C)c1csc(CN2CCN(Cc3ccc(F)cc3)C(CCO)C2)n1 (configuration not stated)	.	.	.	/	.
Cc1cc(C)c2cc(C(=O)Nc3ccc4c(c3)OCO4)[nH]c2c1	?	.	.	/	.
Cc1ccc(OCC(=O)Nc2ccccc2F)cc1C	9.5µM	?	.	/	10µM
CCOc1ccc(NC(=O)N2CCN(Cc3ccc4c(c3)OCO4)CC2)cc1	.	.	.	/	.
Cc1cc(Cl)ccc1OCc1cn2cccnc2n1	12µM	3.2µM	3.5µM	13µM	?
Cc1ccc(C(=O)COC(=O)c2ccc(Cl)c(N)c2)s1	1.35µM	3.16µM	?	/	.
CC1CC1C(=O)N1CCN(S(=O)(=O)c2cc(C(F)(F)F)cc(C(F)(F)F)c2)CC1 (configuration not stated)	.	.	.	/	.
CCN(CC)c1ccc(-c2nnc(SCC(=O)N(CCOC)c3c(N)n(CC(C)C)c(=O)[nH]c3=O)o2)cc1	6.7µM	.	.	/	.
CCN1C(=O)NC2=C(C(=O)c3ccccc32)C1c1ccccc1F (configuration not stated)	.	.	.	.	.
CCc1ccc(Nc2c([N+](=O)[O-])c(=O)oc3ccccc23)cc1	.	.	.	/	.
O=C(CC(SCCO)c1ccc([N+](=O)[O-])cc1)c1ccco1 (configuration not stated)	.	.	.	/	?
CCOC1=C/C(=C/c2c(N)n3nc(CC(=O)N4CCCC4)sc3nc2=O)C=CC1=O	.	.	.	/	.
CC(=O)N1CCN(c2ccc(NC(=O)c3ccc4c(c3)OCCO4)cc2)CC1	?	.	.	.	.
CCOc1ccc(-c2cc(NC(=O)Nc3ccc(Cl)cc3)c(C(=O)OC)s2)cc1	.	/	/	.	/
CCOC(=O)CSC1=NC(=O)/C(=C/c2ccc(Br)cc2)S1	15.1µM	.	.	/	?
O=C(c1ccc(S(=O)(=O)Nc2cccc(C(F)(F)F)c2)cc1)N1CCN(c2ccccc2O)CC1	.	.	.	/	.
O=c1cc(C(F)(F)F)[nH]c2ccc(OC(F)(F)F)cc12	21µM	.	.	/	.
Nc1nn(-c2ccccc2)c(N)c1N=Nc1cccc(F)c1	4.3µM	?	?	/	6.5µM
Cc1ccc(S(=O)(=O)N2CCOCC2)cc1C(=O)Nc1ccccc1N1CCOCC1	.	.	.	/	.
SMILES	FLuc counter	Rab9 prom act	NPC1 promoter act	SMN2 splice up	ELG1 genotoxic
CC(C)(C)CC(=O)Nc1nnc(-c2cccs2)s1	.	3.16µM	3.16µM	12.6µM	.
Cc1ccc2c(c1)C1CN(C)CCC1N2C(=O)COc1ccc(N(C)C(=O)C(C)(C)C)cc1 (configuration not stated)	.	.	.	.	.
CN(C)S(=O)(=O)c1ccc2oc(SCC(=O)NCC(F)(F)F)nc2c1	.	.	.	.	.
O=C(/C=C\Nc1ccc(Br)cc1)c1cccnc1	0.95µM	1.3µM	1.8µM	/	21µM
CCOC(=O)[C@H]1[C@H]2COc3ccc(C)cc3[C@@H]2N2C(=O)c3cc(Cl)ccc3NC(=O)[C@@]12C	.	.	.	/	.
Cc1cccc(N(C)S(=O)(=O)c2nnc(NC(=O)C(C)Oc3ccccc3)s2)c1 (configuration not stated)	4.8µM	/	/	/	/
C1CCc2c(nc3nnnn3c2N2CCOCC2)C1	.	.	.	.	.
